For 12 molecules, outcome and AC50 results are on record in PubChem BioAssay AID2283179 (EPA ToxCast).

Each structure is given as a SMILES string. Results filed as inconclusive are left out. Calls of active or inactive are those of the source. How the source made its calls: active means hit-call score of the fitted dose curve at least 0.9, where 1 is the maximum; inconclusive means response in the unintended direction; inactive means score below 0.9.

The target of the assay is human Microtubule Affinity Regulating Kinase 1 (MARK1), MARK1 (gene 4139) (UniProt Q9P0L2). The assay is described as follows: NVS_ENZ_hMARK1: NovaScreen (NVS) Enzymatic Assay for human Microtubule Affinity Regulating Kinase 1 (MARK1). As for the experimental part: NVS_ENZ_hMARK1 is a biochemical, single-readout assay that uses extracted gene-proteins in a cell-free assay. Measurements were taken 1 hour after chemical dosing in a 384-well plate.NVS_ENZ_hMARK1 is one of one assay component(s) measured or calculated from the NVS_ENZ_hMARK1 assay. It is designed to make measurements of enzyme activity, a form of enzyme reporter, as detected with fluorescence intensity signals by Fluorescence and electrophoretic mobility shift technology.Data from the assay component NVS_ENZ_hMARK1 was analyzed into 1 assay endpoint. This assay endpoint, NVS_ENZ_hMARK1, was analyzed in the positive analysis fitting direction relative to DMSO as the negative control and baseline of activity. Using a type of enzyme reporter, loss-of-signal activity can be used to understand changes in the enzymatic activity as they relate to the gene MARK1. Furthermore, this assay endpoint can be referred to as a primary readout, because this assay has produced multiple assay endpoints where this one serves a enzymatic activity function. To generalize the intended target to other relatable targets, this assay endpoint is annotated to the kinase intended target family, where the subfamily is serine/threonine kinase.
human Microtubule Affinity Regulating Kinase 1 (MARK1), MARK1 (gene 4139), sequence (Q9P0L2 whole entry, looked up): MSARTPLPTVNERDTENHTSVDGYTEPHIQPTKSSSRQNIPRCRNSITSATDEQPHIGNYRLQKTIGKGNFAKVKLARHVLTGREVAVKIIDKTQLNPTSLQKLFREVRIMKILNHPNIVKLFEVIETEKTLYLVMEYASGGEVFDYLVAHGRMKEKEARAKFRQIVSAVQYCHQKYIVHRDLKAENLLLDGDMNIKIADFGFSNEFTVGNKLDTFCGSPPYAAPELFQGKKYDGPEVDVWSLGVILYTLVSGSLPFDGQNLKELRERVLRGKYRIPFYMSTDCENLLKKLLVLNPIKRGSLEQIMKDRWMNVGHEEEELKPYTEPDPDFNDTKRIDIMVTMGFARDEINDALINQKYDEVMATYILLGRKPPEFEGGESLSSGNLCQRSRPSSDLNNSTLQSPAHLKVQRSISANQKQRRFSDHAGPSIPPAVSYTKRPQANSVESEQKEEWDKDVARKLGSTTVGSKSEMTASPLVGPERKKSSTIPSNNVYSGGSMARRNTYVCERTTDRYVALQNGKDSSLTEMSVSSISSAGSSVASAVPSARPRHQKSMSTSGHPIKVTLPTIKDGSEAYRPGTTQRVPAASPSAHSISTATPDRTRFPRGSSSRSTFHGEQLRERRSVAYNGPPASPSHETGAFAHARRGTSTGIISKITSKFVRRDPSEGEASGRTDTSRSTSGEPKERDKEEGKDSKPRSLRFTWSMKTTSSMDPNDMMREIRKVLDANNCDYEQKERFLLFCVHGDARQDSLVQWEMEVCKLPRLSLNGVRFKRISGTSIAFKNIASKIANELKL
Binding assays used specific radioligands (tritiated, iodinated) with non-radioactive competitive displacement ligands in agonist or antagonist protocols (as indicated) and various reference compounds and inhibitors to titrate specific binding to receptors and transporters. Most enzyme assays (CYPs, kinases, phosphatases, proteases, HDACs) used recombinant protein and specific substrates (fluorescence mostly, some colorimetric and radioactive) and inhibitors, followed by a biochemical separation of substrate and product. All assays for the biochemical HTS were initially run in duplicate at a single concentration (10 uM for CYP450 assays and 25 uM for all others). Assay-chemical combinations meeting a pre-defined threshold (e.g., 30% inhibition and other criteria defined below) were then run in singleton concentration-response format with maximum concentration of 20 uM for CYPs and 50 uM for all others. Each assay was run with positive and negative controls, and concurrent controls on every plate. The follow-up (secondary) screen tested active chemical-pairs in concentration series, as well as a few additional assays not tested in the primary screen, some selected negative inactives, and several cases re-run in the concentration series for confirmatory purposes.
In the case of `COP(=S)(OC)Oc1nc(Cl)c(Cl)cc1Cl`, the outcome was inactive.
The same measure, in the same setting: with `CCOP(=O)(OCC)Oc1nc(Cl)c(Cl)cc1Cl` the entry was “inactive”; with `Nc1c(Cl)cc([N+](=O)[O-])cc1Cl`, “inactive”; with `CNC(=S)S`, “inactive”.
Consider `O=S(=O)(O)C(F)(F)C(F)(F)C(F)(F)C(F)(F)C(F)(F)C(F)(F)C(F)(F)C(F)(F)F`, for which the AC50 – broadly, the concentration at which the activity in the assay is half-maximal – is 36.8 µM (active).
Still for that read-out and setting: with `CN(C)[C@@H]1C(=O)C(C(N)=O)=C(O)[C@@]2(O)C(=O)C3=C(O)c4c(O)cccc4[C@@](C)(O)[C@H]3[C@H](O)[C@@H]12` the figure was 18 µM (active).
With `N#CSCSC#N`, the call was inactive.
On the same count and under the same terms, the result for `O=C(O)C(F)(F)C(F)(F)C(F)(F)C(F)(F)C(F)(F)C(F)(F)C(F)(F)F` reads “inactive”; that for `CCOP(=S)(OCC)Oc1nc(Cl)n(C(C)C)n1`, “inactive”.
Still for that read-out and setting: the result for `COC(=O)c1ccccc1S(=O)(=O)NC(=O)N(C)c1nc(C)nc(OC)n1` reads “inactive”; that for `CCNC(=O)NC(=O)C(C#N)=NOC`, “inactive”.
Take `COc1nc(C)nc(NC(=O)NS(=O)(=O)c2ccccc2CCC(F)(F)F)n1`: the molecule was classed as inactive.
